Compound activity (PubChem)
An excerpt weighted towards active compounds, which were near 2.1% of everything screened.
B2AR arrestin: recruits beta-arrestin to the human beta2-adrenergic receptor; beta-arrestin recruitment to beta2AR, cell-based reporter; Potency, µM (series often up to 46.1 µM), for the others: top-dose activation, hits mostly activators; hit rate 0.02% among 330,000; P07550;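 further: potency means the concentration at half of the fitted maximal effect; 0% = DMSO controls and full agonism = EC100 isoproterenol or metaproterenol; nearly all actives have a fitted effect of over 65% in size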
Target sequence (P07550 whole entry, looked up): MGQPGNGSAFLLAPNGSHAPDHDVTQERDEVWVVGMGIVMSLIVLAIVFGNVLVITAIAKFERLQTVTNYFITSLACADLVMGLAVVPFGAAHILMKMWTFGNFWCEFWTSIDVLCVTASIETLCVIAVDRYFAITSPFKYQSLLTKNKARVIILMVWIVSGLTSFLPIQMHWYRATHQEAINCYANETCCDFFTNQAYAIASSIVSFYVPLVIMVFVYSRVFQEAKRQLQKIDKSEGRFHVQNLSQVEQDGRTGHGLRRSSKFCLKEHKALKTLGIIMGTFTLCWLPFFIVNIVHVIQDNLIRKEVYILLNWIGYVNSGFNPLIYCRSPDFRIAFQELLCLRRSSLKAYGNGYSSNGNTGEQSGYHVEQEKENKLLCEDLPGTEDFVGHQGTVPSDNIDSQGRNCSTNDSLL
p53 reactivator: mutant p53 re-activation in reporter cells. hit rate 0.063% among 320,000. H1299 p53-A138V BP100-luciferase reporter, luminescence, 24 h. Potency, µM (doses to about 92.2 µM), for the others: top-dose activity change, positive = activation, actives largely listed as activators. AID 504706; further: potency means the concentration at half of the fitted maximal effect; % of control where 0% means no effect; nearly all actives have a fitted effect of over 45% in size
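H1299 (p53-null), stable ts p53-A138V + BP100-Luc; 1000 cells/well, Opti-MEM/10% FBS; cpd 4 pt, 1:5; 24 h, 37 deg C, 5% CO2; detection reagent 10 min RT; luminescence.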
Giardia kill: kills Giardia lamblia; AID 540267; activity change, % at 7.66 µM, hits read low; Giardia lamblia trophozoite viability; hit rate 0.15% among 340,000; in the data active means activity change below about -80%; inconclusive means between about -30% and that limit;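 further: parasites exposed to compound for two days anaerobically before the ATP read; on the % scale 0 is the no-effect control and ±100 the full control effect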
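Killing of trophozoites was scored by loss of ATP luminescence after a 48 hrs anaerobic exposure to compounds at 37 deg C, using 100 cells per well.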
uPA surface inh: inhibitors of cell surface uPA generation | cell surface uPA generation assay, qHTS | hit rate 0.31% among 330,000 | Potency, µM (series often up to 38.3 µM), for the others: at the top dose activity change, negative = inhibition, actives largely listed as inhibitors; active means well fitted inhibition curve with a large enough effect; inconclusive means small, poorly fitted or top-dose-only effect; inactive means no such curve, though single readings can be large or run the other way; tested in mouse RAW 264.7 cells; further: potency means the concentration at half of the fitted maximal effect; on the % scale 0 is the no-effect control and ±100 the full control effect; nearly all actives have a fitted effect of over 55% in size
ClpP mod: qHTS Assay for Activators of ClpP | purified B. subtilis ClpP, FRET peptide cleavage, 20 min | Potency, µM (top dose mostly 57.5 µM), for the others: top-dose activity change, negative = active | hit rate 1.9% among 340,000; active means well fitted falling curve with a large enough effect; inconclusive means small, poorly fitted or top-dose-only effect; inactive means no such curve, though single readings can be large or run the other way; further: potency means the concentration at half of the fitted maximal effect; the source files actives as falling curves though it sought activators and does not explain the sign; nearly all actives have a fitted effect of over 65% in size
Target sequence (P80244 whole entry, looked up): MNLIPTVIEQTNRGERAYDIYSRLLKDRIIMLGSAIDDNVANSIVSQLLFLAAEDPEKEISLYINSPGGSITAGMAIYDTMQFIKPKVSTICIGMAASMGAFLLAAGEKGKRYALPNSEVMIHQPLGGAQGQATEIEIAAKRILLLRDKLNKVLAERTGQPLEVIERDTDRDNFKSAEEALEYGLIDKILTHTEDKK
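Buffer: 100 mM Tris/HCl pH8, 100 mM KCl, 0.05% low protease BSA, 2.5% glycerol, 0.01% Tween-20. ClpP 10 microg/mL final; 20 min RT; delta FRET normalized to ADEP and DMSO controls.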
Mito fusion yeast: blocks mitochondrial division or promotes mitochondrial fusion. S. cerevisiae fusion-defective mutant growth rescue, CellTiterGlo 48 h. Potency, µM (highest dose often 46.1 µM), for the others: top-dose growth rescue (activation), hits mostly activators. hit rate 0.23% among 320,000. AID 485298; further: potency means the concentration at half of the fitted maximal effect; % of control where 0% means no effect; nearly all actives have a fitted effect of over 45% in size
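Read-out: ATP-based luminescence (CellTiterGlo, 10 min ambient) reporting growth of fusion-defective ts yeast after 48 hours at 37C on glycerol/ethanol YPEG medium in the presence of compound.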
* = called active by the depositor; ? = inconclusive; nt = not tested or not shown; ! = not confirmed by another sample. Unless noted, the call rests on the fitted dose curve; in most records, active means well fitted curve in the direction sought with a large enough effect; inconclusive means small, poorly fitted or top-dose-only effect, or another doubt; inactive means no such curve, though single readings can be large; an effect the other way counts as inactive or inconclusive.

SMILES | B2AR arrestin | p53 reactivator | Giardia kill | uPA surface inh | ClpP mod | Mito fusion yeast
Cc1cc(NCCCN(C)C)n2nc(-c3cccs3)cc2n1 | 3% | -13% | 5 | -4% | 28µM* | -2%
CN(c1ccccc1)S(=O)(=O)c1cccc(NC(=O)c2ccc(=O)[nH]n2)c1 | 0% | 2% | -7 | -1% | 25µM* | nt
COc1ccc(-c2nc(SCC(=O)NCC3CCCO3)c(-c3ccc(Cl)cc3)[nH]2)cc1 (centres undefined) | nt | nt | nt | nt | -25% | nt
O=C(c1ccco1)N1CCN(c2c([N+](=O)[O-])nn(-c3cccc(Cl)c3)[n+]2[O-])CC1 | 0% | 5% | -87* | -23% | 1% | 3%
Cc1ccc(-c2nc3ccccc3o2)cc1NC(=O)c1cccc2c(Cl)cccc12 | nt | nt | nt | nt | -1% | nt
Nc1ccc2cc3[nH]c4cc(N)ccc4c3nc2c1 | nt | nt | -12 | -13% | -13% | nt
CCOc1ccc2c(c1)N(C(=O)CN1C(=O)CCC1=O)C(C)(C)C=C2C | -1% | 7% | -4 | -3% | 32µM* | 2%
CN1/C(=C/c2cccc[n+]2CCO)Sc2ccccc21 | 0% | nt | -16 | 1% | 0% | -2%
O=C(Nc1ccccc1C(=O)OCc1cc(=O)n2nc(C3CC3)sc2n1)c1cccc(F)c1 | nt | nt | nt | nt | -5% | nt
N#Cc1cc(N)ccc1Sc1ccc(Cl)cc1 | 0% | -6% | ? | 2% | 28µM* | 7%
COC(=O)c1[nH]c2ccccc2c1NC(=O)Oc1ccccc1 | 0% | 18% | 7 | -2% | 28µM* | -1%
CCOC(=O)c1n[nH]n2c1nc(=O)c1ccccc12 | 0% | -4% | 15 | -1% | nt | ?
COc1cc(Cl)c(C)cc1NC(=O)CSc1cc(=O)n(C)c2cc(Cl)ccc12 | nt | nt | nt | nt | 0% | nt
COc1ccc(-c2ccc(N(C)C)cc2)cc1C1C2C=CCC(C)C2C(=O)N1Cc1ccccc1 (centres undefined) | nt | nt | 0 | nt | nt | nt
O=C(Cc1ccc(Cl)cc1)NO | nt | nt | nt | nt | -1% | nt
CCOC(=O)c1cn(CC)c2cc(N3CCOCC3)c(F)cc2c1=O | 0% | -2% | -8 | -16% | 32µM* | 0%
Cc1noc(C)c1C(=O)Nc1nnc(-c2ccccc2)s1 | 1% | ? | -5 | 10% | -15% | 18%
COC(=O)c1sccc1NC(=O)c1cc2c(s1)CCCC2 | 0% | 9% | -8 | 1% | 35µM* | -1%
O=C1NC2=C(CCc3ccccc32)C(c2ccc(Br)cc2)N1 (centres undefined) | 0% | 7% | 6 | 0% | 28µM* | -6%
COC(=O)c1ccc(OCCN2CCCCCC2)cc1 | 0% | 2% | -13 | 2% | nt | -7%
CC1CCC(C(C)C)C(OC(=O)Cn2c(-c3ccc(F)cc3)[n+](C)c3ccccc32)C1 (centres undefined) | 0% | -35% | -1 | -7% | -11% | -6%
c1ccc2cnccc2c1 | nt | nt | nt | nt | -2% | nt
CC(=O)c1ccc(NC(=O)CCc2c(C)nc3c(c(C)nn3-c3ccc(C)cc3)c2C)cc1 | nt | nt | nt | nt | 14µM* | nt
Cc1cc(NC(=O)c2ccc(Cl)cc2)cc(C)c1OCC(=O)N1CCOCC1 | -1% | -10% | ? | 4µM* | -1% | 1%
COc1ccc(C(=O)N/N=C/c2sc3ccccc3c2O)cc1 | -1% | ? | -1 | -21% | 2% | -1%
SMILES | B2AR arrestin | p53 reactivator | Giardia kill | uPA surface inh | ClpP mod | Mito fusion yeast
CCc1c(C)c2ccc(OCC(=O)OC)cc2oc1=O | -1% | 1% | -10 | nt | 14µM* | 2%
CC(NC(=O)Nc1ccc(Cl)c(Cl)c1)C(c1ccccc1)N1CCOCC1 (centres undefined) | -1% | 13% | -10 | 5µM* | 0% | -1%
CCc1ccc(Nc2n[n+](-c3ccccc3)c(-c3c(Cl)cccc3Cl)s2)cc1 | 0% | nt | 19 | 13µM* | -2% | -22%
Cc1c(Cl)cccc1NC(=O)C(=O)NCCc1csc(-c2ccc(C(F)(F)F)cc2)n1 | nt | nt | nt | nt | 0% | nt
CCOC(=O)c1sc(Nc2nc3cc4c(cc3s2)OCO4)cc1C | 0% | ? | -5 | -1% | 28µM* | 18%
Cc1cc(Sc2nnc(/N=C/N(C)C)s2)c2ccccc2n1 | -1% | -12% | -16 | ? | -3% | -12%
Nc1ccccc1OCCOCCOc1ccccc1N | 0% | 11% | -10 | 0% | 22µM* | 0%
O=C(N/N=C/c1ccc([N+](=O)[O-])o1)c1ccccc1-n1cccc1 | -1% | 29% | -99* | -13% | nt | 0%
Cc1ccc(C(=O)COC(=O)c2cccc(NC(=O)c3ccc([N+](=O)[O-])cc3[N+](=O)[O-])c2)cc1 | 7% | -6% | -101* | -14% | -4% | -7%
COC(=O)[C@@]12CCCCN1[C@H](c1ccc(-c3ccc(OC)cc3)c(OC)c1)[C@@H]1C(=O)N(C)C(=O)[C@@H]12 | 0% | -9% | -8 | 10% | -28% | 13µM*
COC(=O)c1ccc(-n2c(/C=C/c3cc(OC)c(OC)c(OC)c3)nc3cc(Cl)ccc3c2=O)cc1 | nt | nt | nt | nt | 1% | nt
O=C1CS(=O)(=O)C2(C(=O)N(Cc3cccc(F)c3)c3ccccc32)N1c1ccccc1 (centres undefined) | nt | nt | nt | nt | -2% | nt
COc1ccc2c(c1)CC/C2=N\OC(=O)c1ccccc1OC | 0% | 15% | -13 | 16% | 0% | 35µM*
O=C(COC(=O)c1ccccc1-n1cnnn1)c1ccccc1 | 0% | 17% | 11 | 3% | nt | 5%
Cc1ccc(Cl)cc1N1C(=O)N(Cc2ccc(C#N)cc2)c2ccccc2S1(=O)=O | nt | nt | nt | nt | -1% | nt
Cc1cc(NC(=O)c2cc(-c3cccs3)nc3ccccc23)no1 | 0% | 1% | -14 | ? | 4% | 1%
CCOc1ccc(-n2nc(CO)c(C(=O)NCc3cccnc3)n2)cc1 | nt | nt | nt | nt | 6.3µM* | nt
CCOC(=O)Nc1c(C(=O)OC)[nH]c2cc(OC)ccc12 | 0% | -8% | 7 | -9% | ? | 3%
COC(=O)C1=CN(c2ccc(OC)cc2OC)C(N)=C(C#N)C1c1cccc([N+](=O)[O-])c1 (centres undefined) | nt | nt | nt | nt | 1% | nt
COC(=O)c1c(NC(=O)c2cccs2)sc2c1CCC(C)C2 (centres undefined) | 0% | ? | -8 | -2% | ? | 8%
COC(=O)N1C(=O)[C@@](c2ccccc2)(C2CCCCC2)N1C(=O)OC | ? | nt | -8 | 8.9µM* | 0% | -1%
CCOc1ccccc1NC(=O)CC1Nc2ccccc2NC1=O (centres undefined) | 1% | 14% | -1 | -11% | 25µM* | 7%
CSc1ccc(CCNC(=O)C2CCCN(S(=O)(=O)N(C)c3ccc(F)cc3)C2)cc1 (centres undefined) | nt | nt | nt | nt | -2% | nt
CN(CCO)c1nc(-c2cccs2)nc2ccccc12 | nt | nt | -1 | nt | 7% | nt
CCCCC(Sc1nc2cc3c(cc2c(=O)n1CCCC(=O)NCc1ccc(OC)cc1)OCO3)C(=O)OCC (centres undefined) | nt | nt | nt | nt | -6% | nt
